Mito fusion act = inhibitors of mitochondrial division or activators of mitochondrial fusion. S. cerevisiae fusion-defective mutant growth rescue, CellTiterGlo 48 h. Potency, µM (top dose mostly 46.1 µM), without a hit: at the top dose growth rescue (activation), usual class: activators. actives 0.23% (n = 320,000). AID 485298; also: % of control where 0% means no effect; nearly all actives have a fitted effect of over 45% in size
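Yeast fusion mutant, YPEG (non-fermentable carbon), compound, 48 h at 37C non-permissive; CellTiterGlo added, 10 min RT, luminescence read. Rescued growth = division inhibition.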
aSyn rescue = alpha-synuclein toxicity inhibition in yeast; Yeast expressing alpha-synuclein, growth rescue, BacTiter-Glo, 24 h; Potency, µM (highest dose often 46.1 µM), inactives show at the top dose growth rescue (activation), actives largely listed as activators; AID 652106; actives 0.14% (n = 370,000); also: % of control where 0% means no effect; nearly all actives have a fitted effect of over 65% in size
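Galactose-induced alpha-syn yeast (OD600=0.02, raffinose-pregrown) + pinned cpd, 24 hr, 30 deg C; growth by BacTiter-Glo luminescence. Growth restoration scores as activation.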
Abeta yeast res = A-beta toxicity reversal in yeast; yeast expressing A-beta42, growth rescue, OD600, 48 h; response scale: 0% DMSO, 100% iron-clioquinol control; Potency, µM (doses to about 46.1 µM), hits mostly activators; actives 0.063% (n = 410,000); also: nearly all actives have a fitted effect of over 55% in size
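Growth rescue measured by 600 nm absorbance after 48 h yeast culture at 30 C with compound. Values normalized between DMSO and an equimolar ferric chloride plus clioquinol control.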
FUS yeast rescue = suppressors of FUS proteinopathy in yeast. Potency, µM (top dose mostly 76.6 µM), usual class: activators. actives 0.24% (n = 390,000). S. cerevisiae FUS-expressing, growth rescue, OD600, 24 h;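 also: plate controls were DMSO vehicle for no effect and reference control for full effect; nearly all actives have a fitted effect of over 55% in size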
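Read-out: OD at 600 nm after 24hr at 30C, reporting rescue of FUS-induced yeast toxicity. Cells at OD 0.005 in galactose (2%) minimal medium; compounds tested in a dilution series; CP55940 titration from 92uM final as control.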
TDP43 rescue = rescues yeast growth from TDP-43 toxicity | TDP-43 expressing yeast growth rescue, BacTiter-Glo, 24 h | actives 1.8% (n = 410,000) | Potency, µM (titrated, usually from 46.1 µM), inactives show top-dose growth rescue (activation), actives largely listed as activators; also: % of control where 0% means no effect; nearly all actives have a fitted effect of over 50% in size
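Luminescence from BacTiter-Glo reports growth of TDP-43-expressing yeast after 24 hr at 30 deg C with compound. Cells were raffinose-pregrown to mid-log, then seeded in galactose medium at OD600=0.02.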
Starred values were filed as active, the others as inactive; i = inactive; u = inconclusive; x = not tested or not shown; [ ] = another dose, or the depositor's remark. Only some compounds are listed: those with a hit (about 2.2% of all), similar ones and a draw of the others. Calls follow the shape of the dose curve; as a rule, active = well fitted curve in the direction sought with a large enough effect; inconclusive = small, poorly fitted or top-dose-only effect, or another doubt; inactive = no such curve, though single readings can be large; an effect the other way counts as inactive or inconclusive. Potency is read from the fitted curve at half-maximal effect.

SMILES | Mito fusion act | aSyn rescue | Abeta yeast res | FUS yeast rescue | TDP43 rescue
O=S(=O)(Cc1cc(Cl)nc(-c2ccccc2)n1)c1ccccc1 | 16% | -8% | i | i | -10%
COc1ccc(C2CC(=O)N(C)c3ccccc3S2)cc1 (stereo not drawn) | -5% | 18% | i | i | 13µM*
CCN(CC)CCNC(=O)C1CCN(c2nn3cc(-c4ccc(F)cc4)nc3s2)CC1 | x | x | i | i | -26%
Cc1ccc(OCC(=O)NC2CCCC2)c(C)c1 | 3% | 9% | i | i | 11%
Fc1cc(Br)ccc1NC(=S)Nc1ccccc1 | -9% | -8% | i | x | u
Cc1ccc(OCCOc2cccc(Br)c2)c([N+](=O)[O-])n1 | 17% | 2% | i | i | 14µM*
CC1(C)c2ssc(=S)c2-c2ccccc2N1C(=O)CSC1=NCCS1 | -1% | 14% | i | i | 35µM*
COc1ccccc1/C=C1/C(=O)N(c2cc(C)cc(C)c2)C(c2cccc([N+](=O)[O-])c2)S1(=O)=O (stereo not drawn) | 0% | -14% | i | i | 11µM*
Cc1cccc(-n2ncc3c(NNC(=O)c4ccccc4Cl)ncnc32)c1 | x | x | i | i | u
COc1ccc(CNC(=O)CCSCc2ccccc2C)cc1 | 22% | 16% | i | i | 7.1µM*
CCN(CC)C(=O)CSc1nc2ccc(NC(=O)CSc3nnc(N)s3)cc2s1 | 4% | 0% | i | 10µM* | -5%
CCOc1cccc(NC(=O)C2CC(=O)N(CC)C(=Nc3ccc(F)cc3)S2)c1 (stereo not drawn) | x | u | u | i | 22µM*
COc1ccc(NC(=O)/C=C/c2ccc(Cl)cc2)cc1 | 5.2µM* | -20% | x | x | x
O=C(CCc1cn(Cc2ccc(F)cc2)c2ccccc12)NCCc1ccc(Cl)cc1 | x | x | i | i | 6%
COc1ccccc1CNS(=O)(=O)c1cc(C(=O)Nc2cccc(C(F)(F)F)c2)ccc1F | x | x | i | u | 7%
O=C(Nc1nnc(SCc2ccc(F)cc2)s1)c1cccnc1Cl | -7% | 3% | i | i | u
Cc1cccc(-n2cc(-c3ccccc3)nc2SCC(=O)Nc2ccccc2Cl)c1 | x | x | i | i | 4%[9.22 µM]
Cc1ccc(/C=N/NC(=S)N2CCOCC2)cc1 | -9% | 0% | u | x | 22µM*
Clc1ccc(C2=NNC(=NCc3ccccc3)SC2)cc1 | -5% | 4% | i | i | 21%
O=[N+]([O-])c1ccc(N2CCc3ccccc3C2)nc1 | -2% | -4% | i | i | 13µM*
O=C(Nc1cccc(F)c1)[C@@H](c1ccccc1)N1Cc2ccccc2C1=O | x | x | i | i | 18%
CCOC(=O)c1ccc(N2CN(CCc3ccccc3)CNC2=S)cc1 | -3% | 6% | i | x | 29%
CC(=O)Nc1ccc(NCN2C(=O)C3C4CCC(C4)C3C2=O)cc1 (stereo not drawn) | -1% | 4% | i | i | 25µM*
O=C(c1ccc2c(c1)OCCO2)N(Cc1cccnc1)c1nc2c(Cl)cccc2s1 | x | x | i | i | 22µM*
O=C(COc1ccccc1Cl)Nc1ccc(N2CCN(C(=O)c3ccccc3)CC2)cc1 | 9% | 0% | i | i | 22µM*
CCC(C)[C@@H](C(=O)OC)N(Cc1cn(Cc2ccccc2)nn1)S(=O)(=O)c1ccccc1Br (stereo partly drawn) | x | x | x | i | x
O=C(NCc1ccccc1)c1cc(C2CCCCN2C(=O)CCc2ccccc2)on1 (stereo not drawn) | x | 8% | i | i | 35µM*
Cc1ccccc1CN1CCCN(CC(=O)Nc2c(C)cccc2C)S1(=O)=O | x | x | i | i | 0%
CCOC(=O)C1=CCN(S(=O)(=O)c2ccccc2F)C1c1ccc(Cl)cc1 (stereo not drawn) | x | 13% | i | i | 16µM*
O=C(c1cc2c(s1)-c1ccccc1OC2)N1CCc2ccccc2C1 | u | -12% | i | i | 30%

Screens (PubChem)
